Shown are actives, neighbours in structure and some others; about 9.9% of the full set was active somewhere.
MCF10A rerep: A quantitative high throughput screen for small molecules that induce DNA re-replication in MCF 10a normal breast cells | MCF 10A DNA re-replication, Hoechst nuclear intensity, 48 h | Potency, µM (top dose mostly 46.1 µM), for the others: top-dose activity, positive = re-replication, usual class: activators | 2.9% of 350,000 active | AID 624296, 2012; further: potency means the concentration at half of the fitted maximal effect; % of control where 0% means no effect; nearly all actives have a fitted effect of over 50% in size
IL1B secr inh: qHTS for Inhibitors of Inflammasome Signaling: IL-1-beta AlphaLISA Primary Screen | AID 743279, 2014 | 4.7% of 360,000 active | THP-1 LPS/ATP IL-1B secretion, AlphaLISA, 16 h; active compounds read low | activity change, % at 57.5 µM; in the data active means activity change below about -50%; inconclusive means mostly about -30% to -49%; further: on the % scale 0 is the no-effect control and ±100 the full control effect
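THP-1 cells pretreated 1 hr with compounds (up to 57.5 uM final), then stimulated with LPS (250 ng/mL final) plus ATP (1.25 mM final); secreted IL-1B measured by AlphaLISA after 16 hr, decreased signal indicating inhibition.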
SW480 rereplic: A quantitative high throughput screen for small molecules that induce DNA re-replication in SW480 colon adenocarcinoma cells | SW480 DNA re-replication, Hoechst DNA content imaging, 48 h | Potency, µM (titrated, usually from 46.1 µM), for inactives: at the top dose re-replication activation, actives largely listed as activators | 1.8% of 340,000 active; further: potency means the concentration at half of the fitted maximal effect; % of control where 0% means no effect; nearly all actives have a fitted effect of over 55% in size
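Per well, 250 cells were exposed to pinned compound for 48 hr. Nuclear DNA was visualised with Hoechst (40 min, 37 C) and total object intensity recorded by fluorescence scanning.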
KB-V1 cytotox: qHTS assay for MDR1-selective chemotherapeutics: Primary screen using the drug-selected MDR subline cells KB-V1 | KB-V1 MDR cells viability, CellTiter-Glo, 72 h | AID 1347076, 2019 | 3.4% of 400,000 active | Potency, µM (highest dose often 46.1 µM), usual class: cytotoxic; further: potency means the concentration at half of the fitted maximal effect; on the % scale 0 is the no-effect control and ±100 the full control effect; nearly all actives have a fitted effect of over 60% in size
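KB-V1, DMEM (no phenol red) + 10% FBS; cpd pin-transferred, titration series; 72 h, 37 degrees C; CellTiter-Glo, luminescence. Data normalized, curve-fit.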
KB-3-1 cytotox: qHTS assay for MDR1-selective chemotherapeutics: Primary screen using the parental adenocarcinoma cell KB-3-1. KB-3-1 viability, CellTiter-Glo ATP luminescence, 72 h. 1.4% of 400,000 active. AID 1347075, 2019. Potency, µM (highest dose often 46.1 µM), actives largely listed as cytotoxic; further: potency means the concentration at half of the fitted maximal effect; on the % scale 0 is the no-effect control and ±100 the full control effect; nearly all actives have a fitted effect of over 60% in size
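Cells are dispensed, compounds pinned in, plates held at 37 °C for 72 h, then CellTiter-Glo is added and luminescence read after 10 minutes. Cell line: parental KB-3-1 in phenol-red-free DMEM, 10% FBS.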
* hit, by the source's call; i = inactive; ? = inconclusive; · = not tested or not shown; [ ] = dose if it differs, or a comment. Unless noted, the call rests on the fitted dose curve; in most records, active means well fitted curve in the direction sought with a large enough effect; inconclusive means small, poorly fitted or top-dose-only effect, or another doubt; inactive means no such curve, though single readings can be large; an effect the other way counts as inactive or inconclusive.

SMILES	MCF10A rerep	IL1B secr inh	SW480 rereplic	KB-V1 cytotox	KB-3-1 cytotox
N#Cc1c(C(F)(F)F)cc(-c2cccs2)nc1SCC(=O)Nc1ccc(F)cc1	·	·	·	i	i
COc1ccc(-c2nn3c(-c4ccccn4)nnc3s2)cc1OC	0%	-51*	-15%	?	?
Cc1nc(/C=C/c2ccccc2)[nH]c(=O)c1-c1ccccc1	?	-1	?	18µM*	?
N#CC1=C(c2ccccc2)/C(=C/c2ccccc2)OC1=O	6.5µM*	-104*	?	?	?
OCC1(CCCc2ccccc2)CCN(C2CCC2)CC1	?	-54*	?	i	i
O=c1ccc2c([nH]1)CCCCCCCCCC2	?	49	0%	7.3µM*	?
Oc1[nH]c2ccc(Br)cc2c1N=NC(=S)NCC1CCCO1 (stereo unspecified)	-6%	-5	14%	i	?
CCN(CC)c1ccc2cc(-c3nc4ccccc4[nH]3)c(=O)oc2c1	4.1µM*	5	5.2µM*	?	?
Cc1occc1-c1nnc(SCC(=O)N2CCN(c3ccccc3)CC2)n1C	1%	29	-4%	i	i
CCN(CC(=O)Nc1ccc(N2CCOCC2)cc1)C(=O)c1ccc(C(F)(F)F)cc1	21%	-57*	12%	?	i
CCC(=O)/C=C1/Sc2ccccc2N1CC	?	-2	3%	i	i
CCCCCCc1c(C)c2c(cc(C)c3c(C)c(C)oc32)oc1=O	·	·	·	i	i
CCc1cccc(CC)c1NC(=O)CSc1nc2ccc(N3C(=O)C4C5C=CC(C5)C4C3=O)cc2s1 (stereo unspecified)	?	-18	17%	2.6µM*	?
CCn1cc(C(=O)Nc2cccc(Cl)c2)c2cc(OC)c(OC)cc2c1=O	·	·	·	i	i
O=C(NCc1nnc2c3ccccc3c(-c3ccccc3)nn12)c1ccc(Cl)cc1	?	-97*	-4%	?	i
CCCn1c(=N)c(C(=O)NCC2CCCO2)cc2c(=O)n3cc(C)ccc3nc21 (stereo unspecified)	·	·	·	i	i
COc1cc(NC(=O)CCC(=O)N2CCN(S(=O)(=O)c3ccc(C)cc3)CC2)cc(OC)c1	10%	-1	10%	18µM*	i
CCCNC(=O)[C@H](Cc1c[nH]c2ccccc12)NC(=O)c1ccccc1Cl	-3%	4	-3%	?	i
O=C(N1CCN(Cc2ccc3c(c2)OCO3)CC1)C12CC3CC(CC(C3)C1)C2	10%	-85*	-2%	i	i
COc1ccc(/C=C/c2nccc3c2[nH]c2ccccc23)cc1	·	·	·	i	i
Cc1cccc(Cn2nc(C(C)(C)C)cc2C(=O)Nc2ccc(F)cc2)c1	?	-53*	?	?	?
COc1ccc(/C=N/NC(=O)Nc2cccc3nsnc23)c(OC)c1	?	67	?	i	i
Cn1c(CN2CCN(c3ccc(Cl)cc3)CC2)nc2ccccc21	?	-7	2%	18µM*	i
Cc1nc2cc(NS(=O)(=O)c3c(C)c(C)cc(C)c3C)ccc2s1	21%	-3	-1%[9.22 µM]	11µM*	13µM*
CCN(c1ccccc1)S(=O)(=O)c1ccc(N)c(OC)c1	18µM*	10	11µM*	23µM*	16µM*
SMILES	MCF10A rerep	IL1B secr inh	SW480 rereplic	KB-V1 cytotox	KB-3-1 cytotox
O=C(/C=C/c1ccccc1)Nn1c(-c2cccs2)nc2ccccc2c1=O	14%	-6	?	i	i
CCN(CC(=O)Nc1c(F)cccc1F)C(=O)C1CCN(c2ncnc3sc(C)c(C)c23)CC1	17%	-17	3%	13µM*	i
COc1ccc2cc3c(N)nn(C(=O)c4ccccc4Cl)c3nc2c1	23%	-65*	4.1µM*	?	?
CCn1c(SCC(=O)N2CCCc3ccccc32)nc2ccccc2c1=O	23µM*	-24	2%	10µM*	i
Cc1[nH]c2ccccc2c1SCCNC(=O)c1ccc(Br)o1	-10%	-82*	-4%	i	i
CCc1ccccc1NC(=O)c1ccc2c(c1)CCCN2S(C)(=O)=O	·	·	·	i	i
CCO[C@H]1OC(C(=O)N2CCOCC2)=C[C@@H](c2cn(C(C)=O)c3ccccc23)[C@@H]1CCCO	-2%	9	?	i	i
O=C(NCc1ccccc1Cl)C1CCN(C(=O)c2ccco2)CC1	9%	-8	0%	i	i
Cc1cc(C)cc(OC(=O)CS(=O)c2ccc(C(F)(F)F)cc2[N+](=O)[O-])c1 (stereo unspecified)	12µM*	-121*	?	?	?
COc1cccc(NC(=S)N2CCN(C(c3ccccc3)c3ccccc3)CC2)c1	-1%	-13	-2%	i	i
CCCCSCCCNC(=O)C1CCN(Cc2nc(-c3ccc(CC)cc3)oc2C)CC1	·	·	·	i	i
C=CCN(CC=C)C(=O)c1cccc(OC2CCN(S(=O)(=O)N(C)C)CC2)c1	5%	9	0%	i	i
c1nc(NCCCN2CCOCC2)c2cc(-c3ccc4c(c3)OCO4)ccc2n1	·	·	·	i	i
CCOc1ccccc1CNC(=O)Cn1ccc2cc(S(=O)(=O)N3CCCC3)ccc21	10%	?	0%	i	i
CC(=O)N/N=C/c1cc(C(C)C)cc(/C=N/NC(C)=O)c1O	18µM*	26	15µM*	?	i
O=C(Oc1cc2oc(=O)cc(-c3ccccc3)c2cc1Cl)C1CCCCC1	?	11	?	?	i
COc1ccc(OC)c(NC(=O)CS(=O)(=O)c2ccccc2)c1	-1%	7	-4%	18µM*	i
COc1ccccc1-c1cc(C(=O)Nc2c(C)nn(Cc3ccc(Cl)cc3)c2C)no1	·	·	·	i	?
COc1cccc(N/C=C/C(=O)c2ccc(C)cc2)c1	-2%	-4	2%	i	i
CN(C)CCCNC(=S)N1CCC(C(=O)c2ccc(Cl)cc2)CC1	·	10	·	i	i
COc1cc(CN(C(=O)c2ccco2)C2CCS(=O)(=O)C2)cc(OC)c1OC (stereo unspecified)	1%	-7	10%	?	i

Assay outcomes (PubChem)
